Source: the supplement of paper PMC6555819

Tests used:
Test in all cases: PBM binding z-score (relative to random genomic background probes); higher = stronger binding; sequences stand for … in GC…GCGATTGACAGCGTAGAATGAAGG
[1] = tested on: RARb homodimer (NR concentration 270 nM)
Outline: (§1)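 Custom Agilent 4×180K protein-binding microarrays carried double-stranded probes, each with a 34-nt variable region. These regions held direct-repeat seeds, single-nucleotide variants, half-site ablations and random human genomic background sequences. Ligand-free nuclear receptor dimers were incubated on the arrays for 1 h, antibodies against each partner (one per run) detected binding, and scanned fluorescence was regression-normalized. Binding z-scores take the random background probes as reference.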

[2] = tested on: RARg:RXRa (NR concentration 270 nM, RXRa partner concentration 90 nM)
Outline: as §1

[3] = tested on: RARg homodimer (NR concentration 270 nM)
Outline: as §1

[4] = tested on: RXRa DBDmut IVT, anti-RXR (DBD mutation: RXRa K156A/R161A, NR concentration 90 nM)
Outline: as §1

[5] = tested on: RXRa homodimer (NR concentration 180 nM)
Outline: as §1

[6] = tested on: THRa:RXRa (NR concentration 90 nM, RXRa partner concentration 90 nM)
Outline: as §1

[7] = tested on: THRa homodimer (NR concentration 90 nM)
Outline: as §1

[8] = tested on: VDR homodimer (NR concentration 270 nM)
Outline: as §1

Sequence	PBM binding z-score [1]	PBM binding z-score [2]	PBM binding z-score [3]	PBM binding z-score [4]	PBM binding z-score [5]	PBM binding z-score [6]	PBM binding z-score [7]	PBM binding z-score [8]
AGAATTAGGTTACCAAAGATCAGGGAAACGCTTG	0.444	0.812	0.884	0.172	0.88	1.12	0.308	-0.053
CAAACTAGGGCAAAGGTCAAAGTCGAGCCAACCA	4.68	7.57	6.04	2.02	8.18	3.87	0.591	2.25
CCGAGTAGGTTATGGGGCATTGAGGCAACGGTGA	1.14	0.411	0.507	-0.0381	0.499	0.886	0.453	-0.13
GCATATAAGTAATACAAGGTGAAAGTCCGATTGT	0.816	0.308	0.389	0.717	0.568	2.96	0.985	-0.188
CATACAGGGTCAGCTAGGCGAGAGTAGGGACGGC	3.12	4.39	4.53	1.72	4.02	3.05	1.01	0.943
TCTATTAGTTAATTAGGGCAACCGAAACAGCGGA	0.756	0.526	0.551	1.16	0.875	1.05	0.627	0.625
TAGCCTAGGTCATGCGAGCCAGTATAGTGTCGGC	2.67	3.75	3.79	0.876	3.03	2.98	1.03	0.235
GGTGCTAGGTCAACTGATGGTCAGCTAAAGCTCG	3.76	5.3	5.75	1.28	2.7	2.99	1.07	0.446
CGAACGAGGGCATGAGTTGAGAGCAAATGCCGAT	0.724	1.46	1.56	1.8	1.02	1.25	-0.339	1.26
AGAACGAGGGGAATGAGTTGATAGCACGGGTGGC	0.0648	0.0895	0.0667	0.224	0.437	0.0318	-0.151	0.812
CCTAATGGGCCATTCAGAGGTCATTGATCATATG	4.03	4.62	2.88	1.45	4	3.16	1.19	3.03
CCTACTGGGCCAAAGGGCATTGATTCCAATGCTC	1.16	1.06	0.727	-0.785	0.895	0.159	-0.934	-0.17
GATACAGGGTCAGCTAGAGGCTAGAGTATGGAAA	2.76	5.74	4.56	0.988	4.23	2.86	0.194	0.266
GCTTGTAGATCCAGGTTAAGAAAGACTAAGCTAA	-0.153	-0.172	-0.0642	-0.00816	-0.0609	0.485	-0.162	-0.0555
ATCTCTAGGTAAGACTCAATTCAGTGAAGAACGC	0.0312	0.0724	0.455	0.244	0.0675	0.381	0.522	0.603
TCTATTAGATGATTAGGGCAACCGAAACAGCGGA	0.19	0.609	0.575	1.02	0.432	0.35	-0.055	0.272
TCATATAGTTAATACAGGTGAAAGTCGGCATCTA	0.692	0.857	0.789	2.12	1.2	1.02	0.515	0.657
TGAATGAGGTTATAAGATCAGGGACCGTTGCAAA	0.518	1.43	0.648	0.574	1.83	1.75	0.103	0.401
AGAACGAGGGCAATGAGTTGAGAGCACGGGTGGC	1.1	0.994	1.58	1.93	0.838	1.1	-0.211	2.08

Sequence	PBM binding z-score [1]	PBM binding z-score [2]	PBM binding z-score [3]	PBM binding z-score [4]	PBM binding z-score [5]	PBM binding z-score [6]	PBM binding z-score [7]	PBM binding z-score [8]
TGAATGAGGTTAAAGCTCAGGGAACGTGGCGTCG	0.437	1.9	0.981	1.06	2.71	2.16	0.216	0.0356
GCTTACGGGTCAAACGTTATAGCATGAATAGAAT	2.24	4.8	4.42	2.47	5.6	2.24	-0.707	1.11
CCTTACGAGTCAAGGTTATAGCACGGGTGGTACG	1.07	0.83	0.637	0.174	1.07	1.58	0.715	0.529
GCTACAGGGTCAGCTAGAGGCCAGAGTATGGAAA	3.3	6.74	5.02	1.48	4.32	3.23	0.349	0.386
TTACCAAGGTGAAGGTCGTTGAGCCCTCTGTAGA	1.79	1.3	1.08	0.1	1.59	2.14	0.652	0.688
CCTATTAGTTGACCATCAGGGCAACCGAAGCTCG	1.35	0.553	0.807	0.518	0.205	1.19	0.957	0.592
AATACAGGGTCATCGTAGGCCGGAGTACGCACAG	3.49	5.55	5.08	3.69	6.23	4.13	1.46	3.63
ATCGAAAGGTCGAGGGTGAGTATACCCACCCGAA	2.59	4.14	4.24	0.471	4.59	1.94	-0.00779	0.138
GCTAGCAGGCCATTTGGGTCTCTCAATGACGGGC	-0.614	-0.279	-0.301	-0.264	-0.294	0.0257	-0.703	-0.774
TCACATAGGTAAATGCTAGGTGAAAGTCCGATCT	0.255	0.301	0.189	1.17	0.654	1.31	0.359	-0.199
CCTAGCAGGTCAGGGTCACTCAAGCATTTCGCTT	4.32	5.02	5.1	1.94	5.24	3.71	1.83	2.32
ATCTCTAAGTAAAGATAGTTCAGTGAATGCAAAT	0.667	0.945	0.889	0.232	0.538	0.429	-0.328	0.578
CCTACTGGGCCATTCAGAGGTAATTGATCATATG	-0.0878	0.0655	0.162	-0.042	-0.244	0.3	-0.433	-0.114
GGAACGAGGGCAAGTTGATGGCAGAGTTTGATGG	1.59	1.66	1.92	2.1	1.05	1.34	0.188	1.5
GCGACTGGGGCAAAGTAGGTTACCATAAGGTTGG	1.42	0.662	0.576	-0.138	0.504	2.09	0.208	0.042
CCTTACGGGTCACGAGGTTATAGCCCGACGAGCG	4.11	6.07	5.36	1.81	6.74	3.65	1.07	2.03
TCTTGTAGATCAACAGGGGGTTAAGAAAGATCGA	1.32	1.91	0.92	1.89	1.93	1.86	0.559	0.493
CCTACTGGGCCACGAAAGGTCATTCATTCAGTGA	4.77	4.77	4.33	0.665	5.17	3.8	0.995	2.83
AGAACGAGGGCAATGAGTTGATATCACGGGTGGC	1.12	1.33	1.45	2.15	1.2	1.17	-0.128	2.71

Sequence	PBM binding z-score [1]	PBM binding z-score [2]	PBM binding z-score [3]	PBM binding z-score [4]	PBM binding z-score [5]	PBM binding z-score [6]	PBM binding z-score [7]	PBM binding z-score [8]
CCTCGGAGGACAACAGGAGGTGAGAGCTGCCAGA	1.05	0.71	1.35	-0.141	-0.117	1.44	0.525	-0.285
AATACAGGGTCATAGTAGGCCAGAGTACGCACAG	3.26	4.92	4.13	3.36	5.63	4.23	1.41	3.6
ATCTCTAAGTAAAGTTCAGTGAAAGATCGATAGA	2.32	1.98	2.42	1.71	1.26	0.85	-0.131	2.32
TCTCGGAGGACACGAAGGTCAGAGCTTTCCAGAG	3.78	2.79	3.63	0.904	1.69	2.87	0.784	1.03
AATACAGAGTCATCGTAGGCCAGAGTACGCACAG	0.0687	0.22	0.465	-0.473	0.406	1.69	-0.921	0.0153
CCTACTGGGCCCAAAAGGTCATTGATGCCGATAA	4.35	4.87	4.11	-0.121	5.65	3.15	0.687	1.84
TCACCAAGGTGAAAGGTCGTTGATGCACGCCTTG	2.63	4.15	2	1.09	5.41	3.33	0.739	0.922
CAAACTACGTCAAAGGTCAAAGTCGAGCCAACCA	4.68	6.1	5.88	1.66	7.92	3.5	0.927	2.36
ATCGAAAGGTTGACGAGGTGAGTATACACCGTTT	1.28	1.47	1.51	0.0329	1.65	2.62	0.747	0.362
TCTCGAAGGACACGAAAGGTCAGAGCTCGACATC	4.81	4.59	4.73	1.37	4.17	3.39	0.878	0.702
GCTTACGGGTTAAAGGTTATAGCATGAATAGAAT	1.74	3.66	1.37	0.714	6.82	2.8	0.253	0.558
CAAACTAGGTCACCGGAAGGCCAAAGTCCGCATG	3.78	5.9	5.62	1.55	3.59	3.53	1.43	0.943
ATACCCAGGTGATCGTGAGGTCGTTGATACTAAC	2	1.49	0.63	0.432	1.39	3.14	2.72	2.52
TAGCCTTGGTCATGCGGGCCAGTATAGTGTCGGC	-0.234	-0.0381	0.129	-1.52	-0.29	-0.715	-0.902	-0.904
CTCGAATGGTCGGTTGAGGTGAGTATACGGATAA	0.181	-0.0812	0.168	-0.376	-0.171	2.85	1.49	0.136
CCGACTGGGGCCGAAAGGTTACCATACCATCCGG	2.41	2.18	1.28	-0.679	2.15	1.14	-0.247	-0.349
GTAACAAGGTGAATAGGTCGTTGATGAGTAGGCG	1.9	2.74	1.68	0.149	2.29	2.06	0.594	0.415
CCTACTGAGCCATTCAGAGGTCATTGATCATATG	4.08	3.93	2.95	1.66	4.41	3.21	1.58	3.71
